# From ChEMBL document CHEMBL3988442, “University of Dundee, Small-Polar-MMV Screening Library” (2021)
# Hit rate of the full screen: of about 48,000 compounds, about 13,000 (27%) showed an effect of 50% or more. This is one part of the list.
# Tested on: Wolbachia pipientis
# Assay: Anti-Wolbachia Cell-Based Screen
# Format: functional
# Parameters: scale not given: in the data most compounds retested in dose-response had high values
# Details: 5 µM
row,Structure (SMILES),Percent Effect [%]
1,CCOc1ccc(CN2C(=O)CC3(CCCC3)C2=O)nc1,-27.44
2,Cc1ccc([C@@H]2CN(C(=O)c3ccoc3C)C[C@H]2NC(=O)C2CC2)cc1,-4.07
3,Cn1c(CO)cnc1SC1CCCN(c2ccccc2F)C1=O (stereo unspecified),-6.766
4,CC(C)c1nnc2n1CCN(C(=O)c1ccc(CN(C)C)cc1)C2,-8.921
5,CN(C)c1nccc(NCc2cc(-c3cccs3)n[nH]2)n1,108.4
6,CC(c1ccco1)N(C(=O)Cn1nc2n(c1=O)CCCCC2)C1CC1 (stereo unspecified),105.1
7,O=C1CC(c2ccc(C(=O)O)cc2)c2ncn(-c3ccccc3F)c2N1 (stereo unspecified),10.34
8,O=C(c1ccc(-n2ccnc2)cc1)N1CCN(c2cnccn2)CC1,1.028
9,Cc1ccc(S(=O)(=O)N2CCc3nc(C4CCNCC4)ncc3C2)cc1.Cl,-12.78
10,COc1ccc(C)cc1CN1CCCC1c1noc(C2CC2)n1 (stereo unspecified),18.68
11,CCn1cnnc1CNC(=O)NCC(C)(CC)N1CCOCC1 (stereo unspecified),-7.317
12,Cc1cc(CC(C)Nc2nc(-c3cccnc3)nc3c2CNC3)[nH]n1 (stereo unspecified),-2.115
13,COCCOc1ncccc1C(=O)Nc1c(C)cnn1CC1CC1,-11.28
14,CCC1c2ccc(C)n2CCN1C(=O)Cn1cnc2sc(C)cc2c1=O (stereo unspecified),132.6
15,Cn1ccc2ccnc(CC3CN(C(=O)C4CCC(F)(F)CC4)C3)c21,-0.631
16,CC(C)(C)CN1CC[C@H](c2nnc(Cc3c[nH]c4ccccc34)o2)C1,1.678
17,c1ccc(NCc2ccsc2)c(Cn2cncn2)c1,3.372
18,Cn1cc(N2CCCC(Nc3ccc4c(c3)NC(=O)CC4)C2=O)cn1 (stereo unspecified),-4.573
19,Cc1ccnc(N2CCN(Cc3ccccc3)CC(O)C2)c1 (stereo unspecified),10.83
20,Cc1ccccc1-c1cc(C(=O)NCCN2CCCS2(=O)=O)[nH]n1,-0.2577
21,Cc1nc(CNC(C)c2ccc(OCC(=O)NC3CC3)cc2)cs1 (stereo unspecified),11.98
22,Cc1ncsc1C(=O)NCc1cccnc1N(C)CCc1ccccn1,6.517
23,Cc1noc(-c2cccnc2N(C)Cc2ccc([S+](C)[O-])cc2)n1 (stereo unspecified),9.143
24,COc1ccc(-n2ccnc2-c2cnc(C(C)C)nc2)cc1C(=O)O,-1.473

row,Structure (SMILES),Percent Effect [%]
1,Cc1cc(C)n(C2CCCN(C(=O)COCC(F)(F)F)C2)n1 (stereo unspecified),-14.38
2,O=C(NCCO)c1ccn(-c2ccc3ccccn23)n1,-13.14
3,Cc1cc(C)c(CNC(=O)N2CCCC2c2ccc(F)cc2)c(=O)[nH]1 (stereo unspecified),86.68
4,CC1=N[C@@]2(CC[C@@H]3CN(Cc4ccccc4C)C[C@@H]32)C(=O)N1CC1CC1.O=C(O)C(F)(F)F,101.1
5,CSCCC(=O)N1CCCN(c2ccccc2C)CC1,-1.705
6,CCS(=O)(=O)N1Cc2nccn2CC(Cn2nc(C)nc2C)C1 (stereo unspecified),6.553
7,CC(NC(=O)NCC(C)(C)O)c1ccc(-c2ccncc2)cc1 (stereo unspecified),-1.867
8,Cc1ccc(NC(=O)NC(C)c2nc[nH]n2)cc1Cl (stereo unspecified),-5.292
9,CCCOc1cc(Cl)c(CN2CCNC(C(=O)NC3CC3)C2)cc1OC (stereo unspecified),-0.8522
10,CCc1nc2c(NCC3COc4cc(OC)ccc4C3)ncnc2o1 (stereo unspecified),-96.33
11,Cc1n[nH]c(C2CN(C(=O)Cn3ccccc3=O)CCO2)n1 (stereo unspecified),-1.768
12,CC1CCN(S(=O)(=O)N2CCCC(c3cccc(C(=O)O)c3)C2)CC1 (stereo unspecified),-0.2169
13,Cc1nnc2n1CCN(Cc1ncc(-c3ccc(Cl)cc3)o1)C2,-13.18
14,O=C(O)C(F)(F)F.O=S(=O)(NCC1OCCc2cn(CC3CCOCC3)nc21)C1CC1 (stereo unspecified),-11.9
15,CCN(Cc1cnc(-c2ccccn2)nc1)C1CCS(=O)(=O)C1 (stereo unspecified),-5.567
16,COc1ccc(C(=O)NCCNC(=O)c2cncnc2C)cc1,-1.399
17,CC(C)NC(=O)CC(C)NCc1ccc(F)cc1Cl (stereo unspecified),10.92
18,Cc1nnc(CN(C)CC(=O)N2CCCC(C)CC2)n1C (stereo unspecified),-6.061
19,CN1C(=O)COc2ccc(C(=O)Cn3cnc4ccsc4c3=O)cc21,115.3
20,CCc1nc(CNc2ccc(-c3nc(C4CC4)no3)cn2)no1,-0.6483
21,COCc1nc(CN2CCC3(CCCO3)CCC2=O)no1 (stereo unspecified),-11.19
22,NCCC(=O)N1CCC2(CC1)CN(C(=O)Cc1cccc(Cl)c1)CCO2,105.1
23,CCC(=O)NCC(=O)Nc1ncc(I)cc1C,-1.135
24,COc1ccc(CNC(=O)NC2CCN(CC3CCCC3)CC2)cn1,15.19

row,Structure (SMILES),Percent Effect [%]
1,COc1ccc(CC(=O)N2CCC(c3nnc4n3CCC4)CC2)cc1F,-6.133
2,COc1cc(C(C)=O)ccc1SCC(=O)Nc1ccc(C)cn1,-18.24
3,CC(=O)N1CCC2(C1)c1ccccc1S(=O)(=O)N2CCC(C)C (stereo unspecified),83.1
4,CC(C)(C(=O)NCc1ccccc1F)n1cc(Br)cn1,10.35
5,CCCNC(=O)C1CCCN(c2ccc3nncn3n2)C1 (stereo unspecified),106.8
6,Cn1cc(C[C@H]2[C@H](N3CCOCC3)CCN2C2CCOCC2)cn1.O=C(O)C(F)(F)F.O=C(O)C(F)(F)F,-4.511
7,COc1nn(C)cc1C(=O)N1CCC(C)CC1,127.9
8,Cc1oc(C(C)C)cc1C(=O)N1C[C@H]2CC[C@@H]1CN(S(=O)(=O)N(C)C)C2,1.683
9,COCCN1CCN(Cc2ccc(C(C)=O)cc2)[C@H]2CS(=O)(=O)C[C@H]21,-2.157
10,Cc1[nH]c2ccccc2c1-c1ccnc(NC[C@H](O)CO)n1,2.314
11,Cc1ccccc1C(CC(=O)NCc1n[nH]c(N)n1)c1ccccc1 (stereo unspecified),-7.585
12,CCOc1ccc(Cl)c(C(=O)N2CCN(CCO)CC2)n1,-4.151
13,CC(C)NC(=O)N1CCC2(COCc3cnc(-c4ccccc4)nc32)C1 (stereo unspecified),-4.544
14,CC(C)CN1C(=O)C2(CCN(Cc3cccs3)C2)c2ccccc21.O=C(O)C(F)(F)F (stereo unspecified),129.4
15,Cc1nc(CN(C)C2CCN(CC3CCCC3)C2)no1 (stereo unspecified),93.14
16,COCc1nc2n(n1)CCCC2Nc1nc(C2CC2)ns1 (stereo unspecified),-6.792
17,CS(=O)(=O)N[C@@H]1CN(Cc2ccc3ncccc3c2)C[C@H]1O,100.1
18,CC1CN(C(=O)NCc2cnn(-c3ccc(F)cc3F)c2)CCO1 (stereo unspecified),-3.691
19,NC(=O)C1CCN(C(=O)Cc2cnc(-c3c(Cl)cccc3Cl)s2)CC1,112.4
20,CCC(NC1CSCCSC1)c1ccc(S(C)(=O)=O)cc1 (stereo unspecified),107.2
21,CCc1[nH]ncc1C(=O)N1CCCC(n2cccn2)C1 (stereo unspecified),-0.4405
22,Cc1nn(C)c(N(C)C)c1CNCc1ccc(N(C)C)nc1,0.9542
23,CCC(C)C(=O)NCCCn1nc(C)cc1C (stereo unspecified),119.6
